Data taken from the supplement of paper PMC8975748.
Counter-ions that a name gives are not always drawn.

What follows are molecules tested on Saccharomyces cerevisiae BY4741 SeMeCo community (assay: z-score of subpopulation abundance vs DMSO median, subpopulation auxotrophic for LU; higher = larger share of this subpopulation than in DMSO controls). Details: 10 µM; 24 h; SM minimal medium; subpopulation (auxotrophy): LU.
Description: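 Fluorescent four-plasmid SeMeCo (self-establishing metabolically cooperating S. cerevisiae BY4741 community; plasmids pH-mRuby2, pL-mWasabi, pU-eCFP, pM-TagRFP657) was grown 24 h in minimal SM medium with each Selleck FDA-approved drug at 10 µM in 384-well plates. Cells were fixed and imaged by high-content confocal microscopy. For each auxotrophic subpopulation (and the prototroph), a z-score gives the deviation from the DMSO vehicle-control population median.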

Point of comparison: `COC(=O)Nc1nc2cc([S+]([O-])c3ccccc3)ccc2[nH]1` (stereo not given) [Oxfendazole], “z-score of subpopulation abundance” value 0.48. Against it:
- Cc1nc(NC(=O)N2CCC[C@H]2C(N)=O)sc1-c1ccnc(C(C)(C)C(F)(F)F)c1 [Alpelisib (BYL719)] — lower, 0.28
- CCN(CC)CCOc1ccc(C(=C(Cl)c2ccccc2)c2ccccc2)cc1 [Clomifene citrate] — higher, 1.04
- CN1CCN(C2=Nc3ccccc3Oc3ccc(Cl)cc32)CC1 [Loxapine Succinate] — higher, 1.85
- NNc1nncc2ccccc12 [Hydralazine HCl] — lower, -0.18
- CCN1CCC[C@H]1CNC(=O)c1cc(S(N)(=O)=O)ccc1OC [Levosulpiride] — lower, 0.1
- CC/C(=C(\c1ccccc1)c1ccc(OCCN(C)C)cc1)c1ccccc1 [Tamoxifen Citrate] — lower, 0.35
- CCCCCCCCCC(=O)N[C@@H](Cc1c[nH]c2ccccc12)C(=O)N[C@H](CC(N)=O)C(=O)N[C@@H](CC(=O)O)C(=O)N[C@@H]1C(=O)NCC(=O)N[C@@H](CCCN)C(=O)N[C@@H](CC(=O)O)C(=O)N[C@H](C)C(=O)N[C@@H](CC(=O)O)C(=O)NCC(=O)N[C@H](CO)C(=O)N[C@@H]([C@H](C)CC(=O)O)C(=O)N[C@@H](CC(=O)c2ccccc2N)C(=O)O[C@@H]1C [Daptomycin] — lower, -0.76
- C[C@@H](O)[C@H]1C(=O)N2C(C(=O)O)=C(S[C@@H]3CN[C@H](C(=O)Nc4cccc(C(=O)O)c4)C3)[C@H](C)[C@H]12 [Ertapenem sodium] — lower, -0.01
- N[C@@H]1CONC1=O [D-Cycloserine] — lower, -0.16
- Clc1ccc(C(Cn2ccnc2)OCc2c(Cl)cccc2Cl)c(Cl)c1 (stereo not given) [Isoconazole nitrate] — lower, -1.43
- Cc1cc(O)cc(C)c1Cl [Chloroxylenol] — higher, 0.64
- CCOC(=O)CCC(=O)O[C@H]1[C@H](O[C@@H]2[C@@H](C)[C@H](O[C@H]3C[C@@](C)(OC)[C@@H](O)[C@H](C)O3)[C@@H](C)C(=O)O[C@H](CC)[C@@](C)(O)[C@H](O)[C@@H](C)C(=O)[C@H](C)C[C@@]2(C)O)O[C@H](C)C[C@@H]1N(C)C [Erythromycin Ethylsuccinate] — higher, 0.76
- CCCc1nc(C)c2c(=O)nc(-c3cc(S(=O)(=O)N4CCN(CC)CC4)ccc3OCC)[nH]n12 [Vardenafil HCl Trihydrate] — higher, 0.67
- CCC[C@@H]1C[C@@H](C(=O)N[C@@H]([C@H]2O[C@H](SC)[C@H](O)[C@@H](O)[C@H]2O)[C@H](C)Cl)N(C)C1 [Clindamycin HCl] — lower, -0.2
- Cc1onc(-c2ccccc2Cl)c1C(=O)N[C@@H]1C(=O)N2[C@@H]1SC(C)(C)[C@@H]2C(=O)O [Cloxacillin Sodium] — lower, 0.4
- C[C@]12CC[C@@H]3c4ccc(OC(=O)c5ccccc5)cc4CC[C@H]3[C@@H]1CC[C@@H]2O [Estradiol Benzoate] — lower, -0.68
- CC(C)[C@H]1CC[C@H](C(=O)N[C@H](Cc2ccccc2)C(=O)O)CC1 [Nateglinide] — lower, 0
- CC[C@@H]1C(=O)OC[C@@H]1Cc1cncn1C [Pilocarpine HCl] — lower, -0.22
- C#C[C@]1(OC(C)=O)CC[C@H]2[C@@H]3CCC4=C[C@@H](OC(C)=O)CC[C@@H]4[C@H]3CC[C@@]21C [Ethynodiol diacetate] — lower, -0.48
- CCOC(=O)OC(C)OC1=C(C(=O)Nc2ccccn2)N(C)S(=O)(=O)c2ccccc21 (stereo not given) [Ampiroxicam] — lower, -0.67
- CCC(C)(C)C(=O)O[C@H]1C[C@@H](C)C=C2C=C[C@H](C)[C@H](CC[C@@H]3C[C@@H](O)CC(=O)O3)[C@H]21 [Simvastatin] — higher, 1.71
- COc1ccc2c3c1O[C@H]1C[C@@H](O)C=C[C@@]31CCN(C)C2 [Galanthamine] — lower, 0.29
- c1cnc(N2CCN(Cc3ccc4c(c3)OCO4)CC2)nc1 [Piribedil] — the same, 0.48
- NC(=O)c1cnccn1 [Pyrazinamide] — lower, 0.31
- Cc1cccc(C)c1NC(=O)C1CCCCN1C (stereo not given) [Mepivacaine HCl] — lower, 0.44
- Cc1nc(Nc2ccc(F)cc2)nc(N2CCc3ccccc3C2C)c1C (stereo not given) [Revaprazan Hydrochloride] — lower, 0.2
- CC1=C(C(=O)O)N2C(=O)[C@@H](NC(=O)[C@H](N)c3ccccc3)[C@H]2SC1 [Cephalexin] — lower, -0.21
- CCn1cc(C(=O)O)c(=O)c2cc(F)c(N3CCNC(C)C3)c(F)c21 (stereo not given) [Lomefloxacin HCl] — higher, 0.53
- CC[C@H](C)C(=O)O[C@H]1C[C@H](O)C=C2C=C[C@H](C)[C@H](CC[C@@H](O)C[C@@H](O)CC(=O)O)[C@H]21 [Pravastatin] — higher, 0.89
- O=C(O[C@H]1CN2CCC1CC2)N1CCc2ccccc2[C@@H]1c1ccccc1 [Solifenacin succinate] — lower, 0.43
- CC1(C)S[C@@H]2[C@H](NC(=O)[C@H](N)c3ccccc3)C(=O)N2[C@H]1C(=O)OCOC(=O)[C@@H]1N2C(=O)C[C@H]2S(=O)(=O)C1(C)C [Sultamicillin] — higher, 0.83
- C/C=C\c1ccc(O)c(OC)c1 [Isoeugenol] — lower, -0.07
- CO[C@H]1C[C@@H]2CC[C@@H](C)[C@@](O)(O2)C(=O)C(=O)N2CCCC[C@H]2C(=O)O[C@H]([C@H](C)C[C@@H]2CC[C@H](n3cnnn3)[C@H](OC)C2)CC(=O)[C@H](C)/C=C(\C)[C@@H](O)[C@@H](OC)C(=O)[C@H](C)C[C@H](C)/C=C/C=C/C=C/1C [Zotarolimus(ABT-578)] — higher, 3.23
- CCc1c2c(nc3ccc(OC(=O)N4CCC(N5CCCCC5)CC4)cc13)-c1cc3c(c(=O)n1C2)COC(=O)[C@]3(O)CC [Irinotecan HCl Trihydrate] — lower, -0.66
- COc1ccc2cc(C(=O)O)ccc2c1 [6-Methoxy-2-naphthoic acid] — lower, -1.63
- CCN1CCN(c2cc3c(cc2F)c(=O)c(C(=O)O)cn3C2CC2)CC1 [Enrofloxacin] — lower, -0.21
- CCCCN(CCCC)CC(O)c1cc(Cl)cc2c1-c1ccc(Cl)cc1/C2=C/c1ccc(Cl)cc1 (stereo not given) [Lumefantrine] — lower, 0.38
- CCN1CCN(C(=O)N[C@@H](C(=O)N[C@@H]2C(=O)N3C(C(=O)O)=C(CSc4nnnn4C)CS[C@H]23)c2ccc(O)cc2)C(=O)C1=O [Cefoperazone] — lower, -0.39
- CC1=CC[C@@](O)(C(C)C)CC1 [Terpinen-4-ol] — higher, 0.74
